# This is part of a sample that, as a whole, favours compounds with a hit. Of some 83,000 tested, about 20% had one in any assay.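 Compound tested at a single concentration for 48 hours in 96-well plates; a percent growth value below 10 was scored as active.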 Values without a mark were called inactive. Calls of active or inactive are those of the source. *1 amine or outer side, *2 acyl side, *3 side chain or, on linkers, in order; H or OH if unused. Where a SMILES comes first, the peptide text is derived from it. Bridges are numbered along the chain shown (N, C = ends). Roman numbers before positions name the chains, in order. [ ]: non-standard residue; d: D form. ξ: configuration not given here. Actinocin(1to9) = Cc1c2oc3c(C)ccc(C(=O)[*:2])c3nc-2c(C(=O)[*:1])c(N)c1=O; NMeV = CN[CH](C(=O)O)C(C)C; ξD = NC(CC(=O)O)C(=O)O; Sar = CNCC(=O)O
# Tested on: HOP-62 NSCLC
# Assay: NCI-60 one-dose screen, 48 h (100 = growth as untreated, 0 = no growth, -100 = all killed)
# Settings: 10 µM unless noted
row,SMILES,growth
1,"CCC(C)C1NC(=O)C(NC(=O)c2c3nc4c(C(=O)NC5C(=O)NC(C(C)CC)C(=O)N6CCCC6C(=O)N(C)CC(=O)N(C)C(C(C)C)C(=O)OC5C)ccc(C)c4oc-3c(C)c(=O)c2N)C(C)OC(=O)C(C(C)C)N(C)C(=O)CN(C)C(=O)C2CCCN2C1=O (configuration not stated) (I: TIP[Sar][NMeV] / II: TIP[Sar][NMeV]; ester I:1-I:C, II:1-II:C; linker I:N-II:N via Actinocin(1to9); configuration not given here)",-43.6% (active)
2,O=C(c1ccccc1)N(CCCl)C(=O)N(CCCl)C(=O)c1ccccc1,91.5%
3,OC(CSc1ccccc1)CN1CCN(c2ccc(Cl)cc2)CC1 (configuration not stated),98.3%
4,CCCOS(=O)(=O)c1ccccc1,84.6%
5,O=C(c1ccccc1)C(Br)[N+](=O)[O-] (configuration not stated),73.6%
6,CCCCCCCCC(=O)OCCCC(CCC(CCC1CCCO1)OC(=O)CCCCCCCC)OC(=O)CCCCCCCC (configuration not stated),95.6%
7,O=C(CCl)N(c1ccccc1)c1ccccc1,105%
8,NC(=S)N/N=C/c1ncccc1O,17.8%
9,COc1c(C)c2c(c(O)c1C/C=C(\C)CCC(=O)O)C(=O)OC2,46.6%
10,CC1=CC(=O)C=CC1(C)C(Cl)(Cl)Cl (configuration not stated),84.7%
11,O=C1c2ccccc2C(=O)c2c(O)c(Cl)cc(O)c21,96.2%
12,Cc1oc2c(C)c3oc(=O)cc(C)c3cc2c1CCl,92.3%
13,Oc1c(C(Nc2ccccc2)c2ccccc2)ccc2cccnc12 (configuration not stated),24.1%
14,O=C(/C=C/C(Cl)(Cl)Cl)Nc1ccc(Cl)cc1,125%
15,N#CC(=C1SCS1)[N+](=O)[O-],41.7%
16,Cc1cc(N/N=C/c2ccccn2)nc2ccccc12,0.2% (active)
17,CCCCCCN(CCCCCC)CCCNc1nccc2ccccc12,64.3%
18,COC(=O)[C@]1(C)CCC[C@]2(C)c3ccc(C(C)C)cc3C(=O)[C@@H](Br)[C@@H]12,94.3%
19,CCOC(=O)NC(/C=C/c1ccccc1)NC(=O)OCC,100%

row,SMILES,growth
1,NCC(=O)NC(CC(=O)O)C(=O)O (configuration not stated) (H-Gly-[ξD]-OH),101%
2,Nc1nc2ncc(CNc3ccc(C(=O)NC(CCC(=O)NC(CCC(=O)NC(CCC(=O)NC(CCC(=O)NC(CCC(=O)O)C(=O)O)C(=O)O)C(=O)O)C(=O)O)C(=O)O)cc3)nc2c(=O)[nH]1 (configuration not stated),100%
3,O=C(Cc1nc2cc(Cl)c(Cl)cc2nc1CC(=O)c1ccccc1)c1ccccc1,70.5%
4,Cn1c(-c2ccccc2)c(/C=C/C2=[N+](C)c3ccccc3C2(C)C)c2ccccc21,10.2%
5,NC(=Nc1nc(-c2ccccn2)cc2ccccc12)c1ccccn1,8.21% (active)
6,CC(C)(C)c1ccc(O)c(-c2ccccc2)c1,112%
7,CCOC(=O)C1=NN(c2ccccc2)C(=O)/C1=C\N1C(=O)/C(=C/c2cccc(O)c2)SC1=S,84%
8,CCN(CC)CCNc1ccc([N+](=O)[O-])c2sc3ccccc3c(=O)c12,16.9%
9,NCCCN(CCCN)CCCNCc1c2ccccc2c(CNCCCN(CCCN)CCCN)c2ccccc12,87.2%
10,CCOC(=O)/C(=C\c1ccc2ccccc2c1)P(=O)(OCC)OCC,40.6%
11,Cc1cc2nc(CC(=O)c3ccncc3)c(=O)[nH]c2cc1C,95%
12,Oc1c(Cl)cc(Cl)cc1C=NCC1CCC(CN=Cc2cc(Cl)cc(Cl)c2O)CC1 (configuration not stated),95.1%
13,CN1CCC(CN2c3ccccc3Sc3ccccc32)C1 (configuration not stated),91.5%
14,CC1(C)OC2C(COC(c3ccccc3)(c3ccccc3)c3ccccc3)OC(c3c[nH]c4c(N)ncnc34)C2O1 (configuration not stated),81.6%
15,O=[N+]([O-])c1ccc(Oc2ccccc2Cl)c([N+](=O)[O-])c1,99.4%
16,Cc1cc(Br)c2nsnc2c1[N+](=O)[O-],55.6%
17,Cc1cccc2c(N)c3ccccc3nc12,-7.52% (active)
18,O=C(/C(Cl)=N/O)c1ccc(-c2ccccc2)cc1,96.4%
